Measured values reported in the supplement of paper PMC11732987, “Enantioselective OTUD7B fragment discovery through chemoproteomics screening and high-throughput optimisation” (Communications Chemistry, 2025).

Assays:
Assay in all cases: log2 ratio of Biotin-Ahx-Ub-VS probe labelling (fragment/DMSO); higher = less target engagement (more negative = stronger competition), active = hit call of the paper (q ≤ 0.05, log2 ratio ≤ -1)
Details in all cases: compound concentration: 200 uM; treatment time: 3 h
[1] = target: T1, OTUD6B (UniProt Q8N6M0)
T1 sequence (whole entry): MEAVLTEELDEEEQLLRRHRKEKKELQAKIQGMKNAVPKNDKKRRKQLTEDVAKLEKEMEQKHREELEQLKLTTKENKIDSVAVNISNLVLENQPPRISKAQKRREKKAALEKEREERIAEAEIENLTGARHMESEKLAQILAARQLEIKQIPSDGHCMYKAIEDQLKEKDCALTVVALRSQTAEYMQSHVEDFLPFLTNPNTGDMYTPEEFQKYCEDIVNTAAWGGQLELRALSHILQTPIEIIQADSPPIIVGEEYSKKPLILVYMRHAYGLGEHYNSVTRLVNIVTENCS
Procedure, shortened: (§1)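 Labelling with Biotin-Ahx-Ub-VS (0.5 µM final, 1 h) followed a 3 h triplicate treatment of HEK293T lysate (495 µg per sample, Tris/CHAPS/IGEPAL buffer with protease inhibitors) with fragment at 200 µM or vehicle. Labelled DUBs were NeutrAvidin-enriched, digested with LysC and trypsin, and run by diaPASEF LC-MS/MS. The values, average log2 fragment/vehicle ratios by unpaired t-test, come from global-median-normalised Spectronaut label-free quantities. Proteins with ≥2 unique peptides were used.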

[2] = target: T2, OTUD7B (UniProt Q6GQQ9)
T2 sequence (whole entry): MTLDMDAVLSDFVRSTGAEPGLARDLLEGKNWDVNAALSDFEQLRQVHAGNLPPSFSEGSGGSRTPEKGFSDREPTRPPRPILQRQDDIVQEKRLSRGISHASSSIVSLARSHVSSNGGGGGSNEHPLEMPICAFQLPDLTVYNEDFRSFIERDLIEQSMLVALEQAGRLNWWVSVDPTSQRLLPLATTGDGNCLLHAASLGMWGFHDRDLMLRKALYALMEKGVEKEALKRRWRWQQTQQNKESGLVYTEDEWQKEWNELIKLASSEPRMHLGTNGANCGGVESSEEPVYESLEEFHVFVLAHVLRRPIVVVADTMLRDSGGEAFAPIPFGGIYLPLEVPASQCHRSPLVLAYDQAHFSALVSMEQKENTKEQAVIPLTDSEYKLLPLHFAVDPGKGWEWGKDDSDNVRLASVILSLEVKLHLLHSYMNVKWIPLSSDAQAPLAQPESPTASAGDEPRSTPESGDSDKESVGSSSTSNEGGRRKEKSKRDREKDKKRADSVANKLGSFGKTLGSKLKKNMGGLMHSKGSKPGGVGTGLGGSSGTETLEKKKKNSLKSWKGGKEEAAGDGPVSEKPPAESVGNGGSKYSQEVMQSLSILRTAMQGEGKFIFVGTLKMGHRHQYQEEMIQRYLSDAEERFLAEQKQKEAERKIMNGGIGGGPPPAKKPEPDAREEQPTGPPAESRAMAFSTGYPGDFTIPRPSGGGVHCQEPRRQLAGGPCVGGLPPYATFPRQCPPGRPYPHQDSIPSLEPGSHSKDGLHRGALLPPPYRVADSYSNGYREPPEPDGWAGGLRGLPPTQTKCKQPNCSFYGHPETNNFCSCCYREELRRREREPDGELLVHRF
Procedure, shortened: as §1

[3] = target: PRPF8 (UniProt Q6P2Q9)
Procedure, shortened: as §1

[4] = target: T3, PSMD7 (UniProt P51665)
T3 sequence (whole entry): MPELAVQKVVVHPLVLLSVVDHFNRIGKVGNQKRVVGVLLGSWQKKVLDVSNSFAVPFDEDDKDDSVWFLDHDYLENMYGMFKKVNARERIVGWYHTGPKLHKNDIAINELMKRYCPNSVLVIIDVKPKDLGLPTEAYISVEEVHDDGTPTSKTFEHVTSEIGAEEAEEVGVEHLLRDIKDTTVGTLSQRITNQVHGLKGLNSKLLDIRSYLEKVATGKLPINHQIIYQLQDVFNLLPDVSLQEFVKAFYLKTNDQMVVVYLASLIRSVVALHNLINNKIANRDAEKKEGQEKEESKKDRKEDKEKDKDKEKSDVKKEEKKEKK
Procedure, shortened: as §1

[5] = target: UCHL1 (UniProt P09936)
Procedure, shortened: as §1

[6] = target: T4, UCHL3 (UniProt P15374)
T4 sequence (whole entry): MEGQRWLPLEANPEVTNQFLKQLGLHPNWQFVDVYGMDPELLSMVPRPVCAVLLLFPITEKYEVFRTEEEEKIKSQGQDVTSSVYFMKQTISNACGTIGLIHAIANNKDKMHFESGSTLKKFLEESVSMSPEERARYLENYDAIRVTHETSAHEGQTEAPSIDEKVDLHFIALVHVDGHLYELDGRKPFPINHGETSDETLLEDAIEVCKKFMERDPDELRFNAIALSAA
Procedure, shortened: as §1

[7] = target: T5, UCHL5 (UniProt Q9Y5K5)
T5 sequence (whole entry): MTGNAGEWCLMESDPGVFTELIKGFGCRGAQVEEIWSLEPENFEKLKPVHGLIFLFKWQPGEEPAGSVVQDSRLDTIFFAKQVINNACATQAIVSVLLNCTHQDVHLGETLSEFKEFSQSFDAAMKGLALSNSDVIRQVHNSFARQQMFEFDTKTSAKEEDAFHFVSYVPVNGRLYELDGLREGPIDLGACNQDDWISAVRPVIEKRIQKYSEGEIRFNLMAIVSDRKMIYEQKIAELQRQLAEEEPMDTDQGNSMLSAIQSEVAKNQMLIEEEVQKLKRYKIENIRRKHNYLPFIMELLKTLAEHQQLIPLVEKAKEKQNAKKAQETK
Procedure, shortened: as §1

[8] = target: USP10 (UniProt Q14694)
Procedure, shortened: as §1

[9] = target: T6, USP15 (UniProt Q9Y4E8)
T6 sequence (whole entry): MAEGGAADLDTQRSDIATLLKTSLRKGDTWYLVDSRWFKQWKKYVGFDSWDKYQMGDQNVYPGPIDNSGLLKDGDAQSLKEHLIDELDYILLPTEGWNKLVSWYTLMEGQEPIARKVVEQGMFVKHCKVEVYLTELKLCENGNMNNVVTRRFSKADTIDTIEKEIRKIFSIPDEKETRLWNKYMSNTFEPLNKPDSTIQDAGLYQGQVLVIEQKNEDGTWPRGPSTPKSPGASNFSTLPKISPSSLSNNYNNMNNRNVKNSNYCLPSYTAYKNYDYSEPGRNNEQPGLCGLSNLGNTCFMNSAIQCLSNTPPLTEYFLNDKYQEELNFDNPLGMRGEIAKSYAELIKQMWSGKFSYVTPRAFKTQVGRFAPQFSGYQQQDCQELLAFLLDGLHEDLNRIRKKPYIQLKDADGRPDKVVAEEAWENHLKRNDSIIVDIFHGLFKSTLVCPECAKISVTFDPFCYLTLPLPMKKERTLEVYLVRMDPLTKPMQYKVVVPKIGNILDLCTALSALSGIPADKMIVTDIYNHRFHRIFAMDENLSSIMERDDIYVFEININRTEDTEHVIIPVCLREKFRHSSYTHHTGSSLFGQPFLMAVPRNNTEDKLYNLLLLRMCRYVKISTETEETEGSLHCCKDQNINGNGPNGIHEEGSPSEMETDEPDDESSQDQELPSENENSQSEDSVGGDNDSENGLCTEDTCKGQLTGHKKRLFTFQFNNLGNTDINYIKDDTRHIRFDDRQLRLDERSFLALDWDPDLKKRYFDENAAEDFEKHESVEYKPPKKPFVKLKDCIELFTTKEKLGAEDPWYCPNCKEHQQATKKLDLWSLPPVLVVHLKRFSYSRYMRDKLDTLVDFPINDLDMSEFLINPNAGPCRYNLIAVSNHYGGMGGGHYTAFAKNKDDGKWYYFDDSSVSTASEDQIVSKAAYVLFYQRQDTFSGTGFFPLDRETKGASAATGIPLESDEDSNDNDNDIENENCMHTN
Procedure, shortened: as §1

[10] = target: USP16 (UniProt Q9Y5T5)
Procedure, shortened: as §1

Measured: log2 ratio of Biotin-Ahx-Ub-VS probe labelling

Chain of USP16 (Q9Y5T5 whole entry, looked up): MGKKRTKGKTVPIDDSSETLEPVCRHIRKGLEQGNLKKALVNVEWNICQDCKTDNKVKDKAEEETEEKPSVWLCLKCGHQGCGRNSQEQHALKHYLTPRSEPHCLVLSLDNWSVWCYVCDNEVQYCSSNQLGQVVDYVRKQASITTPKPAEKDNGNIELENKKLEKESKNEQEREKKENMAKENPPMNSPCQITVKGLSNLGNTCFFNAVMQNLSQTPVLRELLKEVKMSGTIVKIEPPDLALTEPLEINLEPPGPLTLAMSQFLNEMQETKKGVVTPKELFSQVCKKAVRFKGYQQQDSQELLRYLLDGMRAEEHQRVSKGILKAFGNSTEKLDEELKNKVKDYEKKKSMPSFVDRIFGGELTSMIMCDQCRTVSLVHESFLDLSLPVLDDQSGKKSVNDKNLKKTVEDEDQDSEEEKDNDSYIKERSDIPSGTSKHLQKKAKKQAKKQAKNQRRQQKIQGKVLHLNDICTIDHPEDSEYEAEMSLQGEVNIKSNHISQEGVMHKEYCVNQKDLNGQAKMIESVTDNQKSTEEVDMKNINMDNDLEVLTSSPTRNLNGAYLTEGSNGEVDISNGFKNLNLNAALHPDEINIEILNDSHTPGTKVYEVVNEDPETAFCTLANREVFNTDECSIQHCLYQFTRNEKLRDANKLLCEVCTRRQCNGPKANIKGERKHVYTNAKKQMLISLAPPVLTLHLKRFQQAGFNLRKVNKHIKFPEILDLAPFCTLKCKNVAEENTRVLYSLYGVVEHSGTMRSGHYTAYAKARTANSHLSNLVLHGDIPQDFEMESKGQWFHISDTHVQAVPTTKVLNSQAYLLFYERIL
Chain of USP10 (Q14694 whole entry): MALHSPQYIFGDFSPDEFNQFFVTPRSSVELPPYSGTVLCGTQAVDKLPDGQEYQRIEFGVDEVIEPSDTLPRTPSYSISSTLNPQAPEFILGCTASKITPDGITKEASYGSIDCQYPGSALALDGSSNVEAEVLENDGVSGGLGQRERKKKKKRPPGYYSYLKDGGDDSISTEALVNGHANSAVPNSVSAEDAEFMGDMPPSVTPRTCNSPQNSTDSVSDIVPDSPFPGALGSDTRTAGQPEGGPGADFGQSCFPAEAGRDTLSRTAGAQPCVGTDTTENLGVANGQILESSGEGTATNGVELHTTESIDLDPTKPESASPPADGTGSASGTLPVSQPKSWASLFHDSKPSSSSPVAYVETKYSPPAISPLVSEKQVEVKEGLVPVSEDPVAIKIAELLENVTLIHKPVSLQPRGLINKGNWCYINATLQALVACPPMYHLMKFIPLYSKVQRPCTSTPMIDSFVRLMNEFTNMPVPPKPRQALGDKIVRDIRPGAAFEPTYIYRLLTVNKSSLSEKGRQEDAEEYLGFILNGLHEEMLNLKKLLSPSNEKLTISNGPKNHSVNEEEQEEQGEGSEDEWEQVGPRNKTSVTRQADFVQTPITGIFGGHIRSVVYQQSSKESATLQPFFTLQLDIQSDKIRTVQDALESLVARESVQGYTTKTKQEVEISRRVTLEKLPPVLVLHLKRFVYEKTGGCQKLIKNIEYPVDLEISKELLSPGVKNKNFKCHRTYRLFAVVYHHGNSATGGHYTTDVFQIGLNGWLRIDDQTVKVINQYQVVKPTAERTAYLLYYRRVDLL
Chain of UCHL1 (P09936 whole entry, looked up): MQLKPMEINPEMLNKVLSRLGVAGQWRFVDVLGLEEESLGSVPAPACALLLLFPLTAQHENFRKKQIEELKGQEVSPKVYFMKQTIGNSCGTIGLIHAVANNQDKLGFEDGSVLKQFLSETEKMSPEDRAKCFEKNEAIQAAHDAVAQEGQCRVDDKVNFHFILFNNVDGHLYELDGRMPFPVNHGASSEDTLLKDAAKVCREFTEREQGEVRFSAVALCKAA

O=C(CCl)N1CCC(=C(F)CO)C1
inactive: [1] 0.0579 | [2] 0.0673 | [3] 0.202 | [4] 0.0975 | [6] -0.0974 | [7] 0.0121 | [8] -0.107 | [9] -0.156 | [10] -0.506
active: [5] -1.56
